# Assay results reported in ChEMBL document CHEMBL1961873, “Compounds: GSK PKIS; Assays: Nanosyn kinase panel” (2012).
# Legend:
# [1] = molecular target: Protein kinase C gamma type (Homo sapiens) (UniProt P05129); conditions: at 1 µM;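 further: each value is an averaged percent inhibition of the enzyme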
# [2] = molecular target: T1, Protein kinase C iota type (Homo sapiens) (UniProt P41743); conditions: at 0.1 µM
# T1 sequence (whole entry): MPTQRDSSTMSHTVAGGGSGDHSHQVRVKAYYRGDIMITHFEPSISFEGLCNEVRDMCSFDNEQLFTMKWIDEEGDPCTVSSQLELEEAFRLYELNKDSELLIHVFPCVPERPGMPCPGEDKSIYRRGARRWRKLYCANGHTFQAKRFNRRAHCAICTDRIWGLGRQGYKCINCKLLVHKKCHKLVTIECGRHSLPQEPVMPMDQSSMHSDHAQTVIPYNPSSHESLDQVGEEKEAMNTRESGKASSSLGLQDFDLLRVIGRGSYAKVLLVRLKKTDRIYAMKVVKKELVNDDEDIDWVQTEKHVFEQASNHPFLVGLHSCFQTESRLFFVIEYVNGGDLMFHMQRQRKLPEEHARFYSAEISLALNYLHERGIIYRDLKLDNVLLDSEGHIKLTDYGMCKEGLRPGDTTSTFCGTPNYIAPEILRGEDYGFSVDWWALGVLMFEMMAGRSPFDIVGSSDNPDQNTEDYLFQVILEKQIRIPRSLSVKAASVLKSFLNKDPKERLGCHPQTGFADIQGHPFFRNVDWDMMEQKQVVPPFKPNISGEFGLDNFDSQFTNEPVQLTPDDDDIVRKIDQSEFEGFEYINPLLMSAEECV
# [3] = molecular target: T1, Protein kinase C iota type (Homo sapiens); conditions: at 1 µM
# [4] = molecular target: Protein kinase C theta type (Homo sapiens) (UniProt Q04759); conditions: at 0.1 µM
# [5] = molecular target: Protein kinase C theta type (Homo sapiens) (UniProt Q04759); conditions: at 1 µM
# [6] = molecular target: Protein kinase C beta type (Homo sapiens) (UniProt P05771); conditions: at 0.1 µM
# [7] = molecular target: Protein kinase C beta type (Homo sapiens) (UniProt P05771); conditions: at 1 µM
# [8] = molecular target: T2, Serine/threonine-protein kinase D1 (Homo sapiens) (UniProt Q15139); conditions: at 0.1 µM
# T2 sequence (whole entry): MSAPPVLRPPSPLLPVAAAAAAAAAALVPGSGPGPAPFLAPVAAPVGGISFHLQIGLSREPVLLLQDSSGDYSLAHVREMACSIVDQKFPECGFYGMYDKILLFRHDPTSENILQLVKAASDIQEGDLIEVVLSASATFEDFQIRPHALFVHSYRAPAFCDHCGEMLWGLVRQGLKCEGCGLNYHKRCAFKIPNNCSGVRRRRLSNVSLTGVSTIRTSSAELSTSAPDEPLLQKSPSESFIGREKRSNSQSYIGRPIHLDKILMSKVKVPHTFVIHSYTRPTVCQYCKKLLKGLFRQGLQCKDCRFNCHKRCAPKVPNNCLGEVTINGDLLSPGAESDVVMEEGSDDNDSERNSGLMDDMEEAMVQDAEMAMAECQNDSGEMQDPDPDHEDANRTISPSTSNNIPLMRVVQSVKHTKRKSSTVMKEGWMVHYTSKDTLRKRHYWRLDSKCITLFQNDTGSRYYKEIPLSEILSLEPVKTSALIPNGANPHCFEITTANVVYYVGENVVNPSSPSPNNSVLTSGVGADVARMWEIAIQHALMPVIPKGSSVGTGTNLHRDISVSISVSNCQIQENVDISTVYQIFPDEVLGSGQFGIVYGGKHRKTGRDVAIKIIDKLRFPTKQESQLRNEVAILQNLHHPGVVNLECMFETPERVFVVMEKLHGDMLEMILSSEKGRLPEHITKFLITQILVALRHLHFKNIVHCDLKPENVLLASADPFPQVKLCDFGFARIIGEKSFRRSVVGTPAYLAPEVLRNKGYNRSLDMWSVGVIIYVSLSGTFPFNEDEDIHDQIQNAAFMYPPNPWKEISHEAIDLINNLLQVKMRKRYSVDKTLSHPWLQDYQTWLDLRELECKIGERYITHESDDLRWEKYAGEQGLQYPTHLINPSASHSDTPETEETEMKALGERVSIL
# [9] = molecular target: T2, Serine/threonine-protein kinase D1 (Homo sapiens); conditions: at 1 µM
# [10] = molecular target: T3, Serine/threonine-protein kinase D2 (Homo sapiens) (UniProt Q9BZL6); conditions: at 0.1 µM;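 further: reported percent inhibition values are means, part of the GSK PKIS kinase panel screen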
# T3 sequence (whole entry): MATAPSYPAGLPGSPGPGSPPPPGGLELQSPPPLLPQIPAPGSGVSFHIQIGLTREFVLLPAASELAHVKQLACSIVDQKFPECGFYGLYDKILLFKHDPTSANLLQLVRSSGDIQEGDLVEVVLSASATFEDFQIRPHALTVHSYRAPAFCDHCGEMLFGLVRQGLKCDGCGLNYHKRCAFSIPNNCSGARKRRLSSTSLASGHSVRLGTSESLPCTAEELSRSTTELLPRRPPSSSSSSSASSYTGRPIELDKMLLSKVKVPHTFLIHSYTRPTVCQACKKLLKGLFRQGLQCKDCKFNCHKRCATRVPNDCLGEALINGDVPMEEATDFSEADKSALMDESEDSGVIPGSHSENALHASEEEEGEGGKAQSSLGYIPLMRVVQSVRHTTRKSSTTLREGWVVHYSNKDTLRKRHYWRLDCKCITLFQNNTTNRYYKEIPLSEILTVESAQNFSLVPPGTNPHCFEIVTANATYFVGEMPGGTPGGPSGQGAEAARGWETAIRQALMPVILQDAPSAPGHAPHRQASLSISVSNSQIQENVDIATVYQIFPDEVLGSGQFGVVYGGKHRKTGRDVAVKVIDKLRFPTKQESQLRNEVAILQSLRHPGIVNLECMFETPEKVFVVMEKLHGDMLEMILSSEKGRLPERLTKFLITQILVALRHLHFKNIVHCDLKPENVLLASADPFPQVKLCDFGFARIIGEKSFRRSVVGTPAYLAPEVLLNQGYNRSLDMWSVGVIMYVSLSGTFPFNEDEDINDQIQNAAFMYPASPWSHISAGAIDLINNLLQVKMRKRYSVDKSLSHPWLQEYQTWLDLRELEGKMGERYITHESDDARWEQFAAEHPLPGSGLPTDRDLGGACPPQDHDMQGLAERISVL
# Chain of Protein kinase C theta type (Homo sapiens) (Q04759 whole entry, looked up): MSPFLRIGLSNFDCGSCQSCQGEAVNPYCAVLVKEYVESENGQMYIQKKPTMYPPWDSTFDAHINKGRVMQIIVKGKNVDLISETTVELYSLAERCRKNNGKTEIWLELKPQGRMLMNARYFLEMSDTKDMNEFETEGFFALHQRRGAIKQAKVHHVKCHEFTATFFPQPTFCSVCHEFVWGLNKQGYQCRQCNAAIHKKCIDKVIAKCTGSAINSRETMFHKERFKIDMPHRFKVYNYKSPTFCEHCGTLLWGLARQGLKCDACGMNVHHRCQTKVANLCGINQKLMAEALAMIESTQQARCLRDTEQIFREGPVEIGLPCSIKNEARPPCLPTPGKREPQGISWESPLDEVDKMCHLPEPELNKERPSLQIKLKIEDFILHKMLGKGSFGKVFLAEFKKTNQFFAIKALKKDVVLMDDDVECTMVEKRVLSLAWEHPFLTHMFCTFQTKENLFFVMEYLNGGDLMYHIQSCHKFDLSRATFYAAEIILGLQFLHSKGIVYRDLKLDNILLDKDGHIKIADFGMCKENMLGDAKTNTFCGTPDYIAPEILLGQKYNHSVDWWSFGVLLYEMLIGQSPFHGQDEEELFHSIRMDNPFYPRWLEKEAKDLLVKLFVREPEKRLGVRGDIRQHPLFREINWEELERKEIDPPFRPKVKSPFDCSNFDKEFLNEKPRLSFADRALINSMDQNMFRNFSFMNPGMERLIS
# Chain of Protein kinase C beta type (Homo sapiens) (P05771 2-671 limits assumed): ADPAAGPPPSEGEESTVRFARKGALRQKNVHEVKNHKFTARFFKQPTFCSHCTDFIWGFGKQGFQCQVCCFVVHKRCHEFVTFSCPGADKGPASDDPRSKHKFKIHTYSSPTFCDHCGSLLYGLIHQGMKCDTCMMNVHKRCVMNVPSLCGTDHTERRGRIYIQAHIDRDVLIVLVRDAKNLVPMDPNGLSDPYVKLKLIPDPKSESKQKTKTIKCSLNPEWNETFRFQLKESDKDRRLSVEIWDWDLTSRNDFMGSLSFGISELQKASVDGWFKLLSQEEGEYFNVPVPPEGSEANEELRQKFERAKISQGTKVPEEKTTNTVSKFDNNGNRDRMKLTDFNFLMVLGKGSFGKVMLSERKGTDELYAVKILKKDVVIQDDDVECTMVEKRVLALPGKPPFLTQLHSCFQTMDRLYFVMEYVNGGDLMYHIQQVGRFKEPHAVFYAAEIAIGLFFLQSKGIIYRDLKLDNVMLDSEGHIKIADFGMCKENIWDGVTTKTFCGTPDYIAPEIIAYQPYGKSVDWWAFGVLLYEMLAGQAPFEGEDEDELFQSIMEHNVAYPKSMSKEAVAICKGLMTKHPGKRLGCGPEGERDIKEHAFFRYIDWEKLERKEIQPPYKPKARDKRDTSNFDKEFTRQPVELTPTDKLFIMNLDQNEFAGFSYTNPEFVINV
SMILES,inhibition [1] [%],inhibition [2] [%],inhibition [3] [%],inhibition [4] [%],inhibition [5] [%],inhibition [6] [%],inhibition [7] [%],inhibition [8] [%],inhibition [9] [%],inhibition [10] [%]
Nc1nonc1-c1nc2cnccc2n1C1CCCCC1,49,-0.01,4.76,10.3,55.2,6.66,33.7,-0.73,2.75,-1.07
CCn1c(-c2nonc2N)nc2c(C#CCN)ncc(OCCCN)c21,4.01,2.51,16.5,6.73,38.6,4.07,12,-1.16,-3.02,-2.14
NS(=O)(=O)c1ccc(-c2ccc3c(NC(=O)C4CC4)n[nH]c3c2)cc1,0.37,1.06,3.22,1.13,-0.43,0.67,1.78,1.17,1.47,1.52
NC(=O)c1sc(-n2cnc3cc(C(F)(F)F)ccc32)cc1OCc1ccccc1Br,2.52,0.97,0.63,0.18,0.55,0.4,0.57,1.33,1.94,1.96
CCn1c(-c2nonc2N)nc2c(C#CC(C)(C)O)ncc(OC[C@@H]3CCCN3)c21,44.6,0.62,11.4,30,72.3,7.63,37.1,2.68,19.2,4.02
Fc1ccc(-c2ncn(C3CCNCC3)c2-c2ccnc(Oc3ccccc3)n2)cc1,2.28,0.81,1.84,1.21,1.59,1.22,5.65,-1.04,0.79,-1.14
CCn1c(-c2nonc2N)nc2c(C#CC(C)(C)O)ncc(OCC3CCNCC3)c21,39.9,-0.7,13.5,21.5,65.5,8.97,37.6,-0.45,6.01,-0.27
Cc1cc(-c2ccco2)cc(C)c1/C=C/c1cncc(-c2nn[nH]n2)c1,1.85,0.32,-0.83,0.29,-0.04,-0.04,-0.06,0.58,2.09,0.97
COc1cc2c(cc1Nc1nc(Nc3ccsc3C(N)=O)c3cc[nH]c3n1)N(C(=O)CN(C)C)CCC2,–,-0.4,-0.5,4.39,10.2,-1.27,2.49,3.95,19.8,12.2
COc1cc(C=NNc2ncnc3c2cnn3Cc2ccccc2)ccc1O,2.96,-1.06,-0.54,-1.05,1.99,-1.09,1.44,-4.01,-1.69,-3.31
CCn1c(-c2nonc2N)nc2c(C#CC(C)(C)O)nc(O[C@@H](CN)c3ccccc3)cc21,81.1,3.68,26.4,73.5,84.8,49.2,80.5,8.23,61.6,9.02
NS(=O)(=O)c1ccc(N/C=C2\C(=O)Nc3ccc4ncsc4c32)cc1,5.52,1.93,2.78,3.02,6.57,1.34,3.28,22.4,67.3,16.3
COc1cccc(COc2cc(-n3cnc4ccccc43)sc2C(N)=O)c1,3.94,-0.74,-0.85,1.23,1.18,0.72,1.77,0.37,1.82,1.64
COc1cccc(-n2ncc3c(N/N=C/c4ccncc4)ncnc32)c1,7.85,3.39,13.1,2.97,5.71,2.37,9.57,4.37,10.1,4.75
